High-throughput results: PubChem, several laboratories
CYP2C19 inh – human CYP2C19 inhibition; P33261; CYP2C19 Supersomes, luciferin-H EGE luminescence, 30 min; inhibition, % at 5 µM; hit rate 21% among 96,000;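 active = CYP2C19 inhibition above a set limit at 5 µM in the primary screen, cut at about 50% in these data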;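 also: plate controls were negative control wells for no effect and 2.5 mM tranylcypromine positive control for full effect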
CYP2C9 inhib – human CYP2C9 inhibition. hit rate 20% among 96,000. inhibition, % at 5 µM. CYP2C9 Supersomes, luciferin-H conversion, luminescence;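 active = blocking of liver enzyme CYP2C9 beyond about 50% at 5 µM, limit read from the data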
Target sequence (P11712 whole entry, looked up): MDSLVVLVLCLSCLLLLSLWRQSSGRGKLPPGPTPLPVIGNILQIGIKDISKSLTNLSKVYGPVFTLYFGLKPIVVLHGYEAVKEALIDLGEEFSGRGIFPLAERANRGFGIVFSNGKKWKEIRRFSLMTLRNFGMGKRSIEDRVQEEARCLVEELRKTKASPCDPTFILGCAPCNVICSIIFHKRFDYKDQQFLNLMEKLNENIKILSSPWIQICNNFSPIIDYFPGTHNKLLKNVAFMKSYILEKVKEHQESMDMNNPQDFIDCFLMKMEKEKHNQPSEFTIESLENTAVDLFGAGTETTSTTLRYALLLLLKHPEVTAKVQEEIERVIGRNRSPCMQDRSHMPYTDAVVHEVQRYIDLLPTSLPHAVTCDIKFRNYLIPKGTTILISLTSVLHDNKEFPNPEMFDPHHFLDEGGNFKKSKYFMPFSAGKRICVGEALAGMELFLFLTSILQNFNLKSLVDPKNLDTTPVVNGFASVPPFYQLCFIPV
CYP2C19 activ – activators of human cytochrome P450 2C19. recombinant CYP2C19, luciferin-H EGE luminescence; hits give high values; 0 = fully inhibited enzyme, 1 = untreated enzyme. activation factor at 5 µM. 96,000 tested, under 10 active. AID 1025;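 active = activation factor of at least 2 at 5 µM in the primary screen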;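 also: 0 = wells with 2.5 mM tranylcypromine and 1 = vehicle-only wells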
PostGolgi ctrl – growth of the yeast control strain, post-Golgi counter-screen. efflux-deficient yeast background strain, growth absorbance A615, 16 h. inhibition, % at 10 µM. hit rate 5% among 98,000. AID 738
PostGolgi yeast – growth inhibition of a yeast mutant, post-Golgi transport screen. hit rate 0.9% among 98,000. inhibition, % at 10 µM. post-Golgi transport phenotypic cell assay;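 also: yeast cells grown in 1536-well plates; yeast grown about 18 h at 30C before absorbance read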
CYP2C9 act – CYP2C9 (human) activation | P11712 | recombinant CYP2C9, luciferin-H conversion, luminescence; hits give high values; factor 1 = untreated enzyme, 0 = blocked | activation factor at 5 µM | hit rate 1.4% among 96,000 | AID 1024;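 active = activation factor of 2 or more for CYP2C9 at a 5 µM dose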;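 also: 0 = sulfaphenazole-blocked wells and 1 = vehicle-only wells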
* = called active by the depositor; · = no result given. A selection follows. Rule as the data show it, unless noted: active = inhibition above about 30%; inactive = the rest.

SMILES	CYP2C19 inh	CYP2C9 inhib	CYP2C19 activ	PostGolgi ctrl	PostGolgi yeast	CYP2C9 act
O=C(NC1CCN(C(=O)Nc2cccc(F)c2)CC1)C1CCCCC1	0	3	1	2	10	1
Cc1nc2ccccc2c2nc3ccccc3n12	40	58*	0.6	8	2	0.4
CCn1c(=O)c(=O)[nH]c2cc(C(=O)N3CCN(c4ccccc4F)CC3)ccc21	-5	13	1	4	0	0.9
O=C(Nc1ccc(F)cc1)c1cccc(NC(=O)C2C3CC4OC(=O)C2C4C3)c1 (centres undefined)	-8	3	1.1	8	-4	1
O=C(C(Cc1ccccc1)n1cccc1)N1CCCCCC1 (centres undefined)	69*	37	0.3	14	5	0.6
O=C(Cn1[nH]c(=O)c2ccccc2c1=O)NC1CCN(Cc2ccccc2)CC1	-2	0	1	11	0	1
CCOC(=O)c1[nH]c(C)c(/C(O)=C2\C(=O)C(=O)N(CCN(C)C)C2c2ccco2)c1C (centres undefined)	-8	3	1.1	·	·	1
CC12CCC(C(=O)NCc3ccc4c(c3)OCO4)(OC1=O)C2(C)C (centres undefined)	56*	18	0.4	33*	10	0.8
Cc1ccc(-n2nc3c(c2NC(=O)c2c(-c4ccccc4Cl)noc2C)CSC3)cc1	22	37	0.8	9	0	0.6
CC(=O)N1N=C(c2ccc(C)cc2)OC1c1ccc(C)cc1 (centres undefined)	19	20	0.8	34*	-3	0.8
O=C(Nc1nccs1)C1(S(=O)(=O)c2ccc(Cl)cc2)CC1	38	34	0.6	-3	-3	0.7
CC(CCc1ccccc1)NC(=O)c1nnc(Cc2ccc(Cl)cc2)o1 (centres undefined)	16	15	0.8	10	-5	0.8
Cc1ccc2[nH]c(=O)c(C(c3nnnn3CCc3ccccc3)N3CCOCC3)cc2c1 (centres undefined)	-2	-1	1	9	4	1
COCC(=O)NCCSc1c(C)[nH]c2ccccc12	58*	-32	0.4	19	8	1.3
CCCCC(=O)Nc1ccc(Cl)cn1	16	4	0.8	6	8	1
N#CCCCSc1nnnn1-c1cccc(Cl)c1	80*	-13	0.2	8	-2	1.1
Cc1nn(Cc2ccccc2Cl)c(C)c1C(=O)Nc1nnc(C2CC2)s1	16	51*	0.8	8	0	0.5
CC1(C)CC(=O)C2=C(C1)Nc1ccccc1N=C2	·	·	·	11	2	·
Cc1cc(C(=O)CSc2nc3ccc(Cl)cc3[nH]2)c(C)n1CC1CCCO1 (centres undefined)	96*	92*	0	10	1	0.1
CC(C)(C)NC(=O)NC(=O)CSc1nnc(-c2ccccc2F)n1N	3	6	1	-8	-3	0.9
CC(C)CN1C(=O)c2ccc(NC(=O)c3ccccc3F)cc2C1=O	-8	-19	1.1	33*	-9	1.2
CCc1ccccc1NC(=O)CSc1nnc(-c2ccco2)n1N	56*	-10	0.4	0	3	1.1
C=CCn1c(C)cc(C(=O)CSc2nnc(-c3cccc(S(=O)(=O)N(CC)CC)c3)o2)c1C	87*	89*	0.1	-3	-5	0.1
C/C(N)=C(/C#N)C(=O)CSc1nnc(SCc2ccc(Cl)cc2)s1	31	71*	0.7	2	-4	0.3
Cc1csc(SCc2nc3sc4c(c3c(=O)[nH]2)CCC4)n1	·	·	·	14	1	·
SMILES	CYP2C19 inh	CYP2C9 inhib	CYP2C19 activ	PostGolgi ctrl	PostGolgi yeast	CYP2C9 act
CCN(C(C)=O)c1cccc2ccccc12	5	6	1	2	3	0.9
CCn1c(SCc2cccc(C(F)(F)F)c2)nnc1-c1ccco1	·	·	·	21	-6	·
O=C(CCn1c(=S)[nH]c2ccccc2c1=O)NCCCN1CCOCC1	-3	-3	1	2	5	1
Cc1onc(-c2ccccc2)c1C(=O)NC(CC(=O)O)c1ccc(OC(C)C)cc1 (centres undefined)	8	-5	0.9	1	1	1.1
CCOC(=O)C1=C(CSc2nc3c(cc2C#N)CN(C)CC3)OC(N)=C(C#N)C1c1ccc(F)cc1 (centres undefined)	92*	86*	0.1	2	0	0.1
O=S1(=O)CC(O)C(N2CCC(c3ccccc3)CC2)C1 (centres undefined)	-2	-17	1	45*	5	1.2
N#Cc1ccccc1OCC(=O)NC(N)=O	-12	-50	1.1	11	0	1.5
Cc1ccccc1OCCOc1cccc(/C=N/NC(=O)Cc2nnc(N)s2)c1	-6	5	1.1	-3	-14	0.9
O=C(OCC(=O)N1CCc2ccccc21)c1cccnc1	77*	33	0.2	-4	3	0.7
CCOc1ccc(C)cc1S(=O)(=O)N1CCCCC1	66*	-94	0.3	13	0	1.9
Cc1cc(C(=O)CSc2nc3ccccc3o2)c(C)n1C1CC1	32	-12	0.7	23	3	1.1
Cc1cc(N2C(=O)C(O)=C(C(=O)c3ccco3)C2c2cccnc2)no1 (centres undefined)	-1	8	1	-4	13	0.9
N#C/C(=C/c1ccc(N2CCCCC2)o1)c1cccc(F)c1	15	25	0.8	11	-2	0.8
O=C1CSC(=S)N1c1cccnc1	-21	-18	1.2	7	-8	1.2
O=C(CCC1N=C2c3ccccc3N=C(SCc3ccccc3Cl)N2C1=O)NCc1ccco1 (centres undefined)	29	60*	0.7	37*	-1	0.4
Cc1cccc(CCNS(=O)(=O)c2ccc3c(c2)oc(=O)n3C)c1	89*	-43	0.1	-5	2	1.4
Cc1ccc(NC(=O)N2CCC(NC(=O)C(C)(C)C)CC2)cc1	6	4	0.9	-5	0	1
COc1ccc(C2CC(=O)C3=C(C2)Nc2ncnn2C3c2ccccc2)cc1 (centres undefined)	41	37	0.6	1	-5	0.6
Cc1ccc(-n2nnnc2SCC(=O)c2cc(C)n(CC3CCCO3)c2C)cc1 (centres undefined)	42	-13	0.6	·	·	1.1
